Results from PubChem BioAssay (Tox21).
Inconclusive results are not listed. Calls of active or inactive are those of the source. The call rests on the fitted dose curve; in most records, active means well fitted activation curve with a large enough effect in the repeat runs; inconclusive means weak or mixed curves; inactive means no such curve, though single readings can be large or run the other way.

Assay: qHTS assay to identify small molecule agonists of the estrogen related receptor signaling pathway with the pleiotropic PPARgamma coactivator (PGC) (AID 1224823)
Settings: ERR/PGC reporter cell line, luciferase agonist mode; series mostly up to 46.1 µM; activation: at the top concentration
How it was run: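 PGC/ERR reporter cells seeded 6 h, then exposed to compounds (23 nL in DMSO) for 18 h at 37 C. One-Glo luciferase luminescence read after 30 min at room temperature.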
On the % scale 0 is the no-effect control and ±100 the full control effect.

SMILES	activation
CCCCC[C@H](CC(=O)NO)C(=O)N[C@H](C(=O)N1CCC[C@H]1CO)C(C)C	-23.6% (inactive)
N[C@H](CO)C(=O)O	1.97% (inactive)
C[N+](C)(C)CC=O	-2.3% (inactive)
CC(=O)N[C@H](C(=O)O)C(C)(C)SN=O	0.694% (inactive)
O=C1OC(=O)C2C3CCC(O3)C12 (stereo unspecified)	20.5% (inactive)
O=c1cc(-c2ccccc2)oc2c(O)c(O)ccc12	-4.99% (inactive)
